This is an account of results in ChEMBL document CHEMBL1961873, “Compounds: GSK PKIS; Assays: Nanosyn kinase panel” (2012).

Test [1] concerns the target T1, 3-phosphoinositide-dependent protein kinase 1 (Homo sapiens) (UniProt O15530).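 Also: values are mean inhibition of PDK1.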
T1 sequence (whole entry): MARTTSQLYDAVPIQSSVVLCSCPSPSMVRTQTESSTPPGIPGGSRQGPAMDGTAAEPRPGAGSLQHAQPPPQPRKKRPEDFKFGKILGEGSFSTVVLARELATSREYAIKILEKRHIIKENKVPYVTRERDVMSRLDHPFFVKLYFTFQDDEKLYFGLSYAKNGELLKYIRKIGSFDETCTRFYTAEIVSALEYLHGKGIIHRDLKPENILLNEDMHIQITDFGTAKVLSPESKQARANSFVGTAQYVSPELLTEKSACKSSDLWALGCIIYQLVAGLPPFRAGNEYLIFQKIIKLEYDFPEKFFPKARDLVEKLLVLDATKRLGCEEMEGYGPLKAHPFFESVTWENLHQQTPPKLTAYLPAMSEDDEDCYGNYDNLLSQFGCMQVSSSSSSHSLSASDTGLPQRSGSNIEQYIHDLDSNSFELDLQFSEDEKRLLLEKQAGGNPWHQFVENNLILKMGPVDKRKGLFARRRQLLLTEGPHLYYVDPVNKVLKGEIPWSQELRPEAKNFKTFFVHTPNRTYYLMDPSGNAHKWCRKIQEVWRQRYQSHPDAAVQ
The conditions noted are these: at 0.1 µM.

The target of test [2] is cAMP-dependent protein kinase catalytic subunit alpha (Homo sapiens) (UniProt P17612). The conditions noted are these: at 0.1 µM.
Test [3] shares this target. The conditions noted are these: at 1 µM.
The target of test [4] is Protein kinase C alpha type (Homo sapiens) (UniProt P17252). The note with it: at 0.1 µM.
Test [5] has the same target. The note with it: at 1 µM.
Test [6] concerns the target Protein kinase C beta type (Homo sapiens) (UniProt P05771). The note with it: at 0.1 µM.
For test [7] the target is unchanged. The note with it: at 1 µM.
The target of test [8] is Protein kinase C eta type (Homo sapiens) (UniProt P24723). The note with it: at 0.1 µM.
For test [9] the target is unchanged. The note with it: at 1 µM.
The target of test [10] is Protein kinase C gamma type (Homo sapiens) (UniProt P05129). The conditions noted are these: at 0.1 µM.
Test [11] has the same target. The note with it: at 1 µM.
Test [12] deals with T2, Protein kinase C iota type (Homo sapiens) (UniProt P41743).
T2 sequence (whole entry): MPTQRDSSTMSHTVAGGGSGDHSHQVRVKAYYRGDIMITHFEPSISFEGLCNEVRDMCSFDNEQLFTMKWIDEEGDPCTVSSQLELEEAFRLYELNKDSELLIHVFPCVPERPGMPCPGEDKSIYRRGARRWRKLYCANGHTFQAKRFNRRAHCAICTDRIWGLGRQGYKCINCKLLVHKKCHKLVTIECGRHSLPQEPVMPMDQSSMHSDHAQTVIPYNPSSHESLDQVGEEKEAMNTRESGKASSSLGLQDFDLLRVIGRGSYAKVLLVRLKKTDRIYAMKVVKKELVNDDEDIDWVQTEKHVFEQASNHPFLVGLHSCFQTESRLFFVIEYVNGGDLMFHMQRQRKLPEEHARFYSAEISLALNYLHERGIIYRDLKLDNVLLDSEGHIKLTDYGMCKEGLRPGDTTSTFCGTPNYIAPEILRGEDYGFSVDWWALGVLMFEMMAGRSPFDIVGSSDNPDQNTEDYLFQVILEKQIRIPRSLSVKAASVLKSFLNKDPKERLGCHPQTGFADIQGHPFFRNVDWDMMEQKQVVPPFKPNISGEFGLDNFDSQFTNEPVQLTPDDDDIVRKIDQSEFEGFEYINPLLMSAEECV
The conditions noted are these: at 0.1 µM.

Test [13] deals with T2, Protein kinase C iota type (Homo sapiens). The conditions noted are these: at 1 µM.
Test [14] addresses Protein kinase C theta type (Homo sapiens) (UniProt Q04759). The conditions noted are these: at 0.1 µM.
Test [15] has the same target. The note with it: at 1 µM.
Test [16] concerns the target Protein kinase C beta type (Homo sapiens) (UniProt P05771). The note with it: at 0.1 µM. The source holds these as a separate data set.
Test [17] has the same target. The conditions noted are these: at 1 µM. The source holds these as a separate data set.
Test [18] has as its target T3, Serine/threonine-protein kinase D1 (Homo sapiens) (UniProt Q15139).
T3 sequence (whole entry): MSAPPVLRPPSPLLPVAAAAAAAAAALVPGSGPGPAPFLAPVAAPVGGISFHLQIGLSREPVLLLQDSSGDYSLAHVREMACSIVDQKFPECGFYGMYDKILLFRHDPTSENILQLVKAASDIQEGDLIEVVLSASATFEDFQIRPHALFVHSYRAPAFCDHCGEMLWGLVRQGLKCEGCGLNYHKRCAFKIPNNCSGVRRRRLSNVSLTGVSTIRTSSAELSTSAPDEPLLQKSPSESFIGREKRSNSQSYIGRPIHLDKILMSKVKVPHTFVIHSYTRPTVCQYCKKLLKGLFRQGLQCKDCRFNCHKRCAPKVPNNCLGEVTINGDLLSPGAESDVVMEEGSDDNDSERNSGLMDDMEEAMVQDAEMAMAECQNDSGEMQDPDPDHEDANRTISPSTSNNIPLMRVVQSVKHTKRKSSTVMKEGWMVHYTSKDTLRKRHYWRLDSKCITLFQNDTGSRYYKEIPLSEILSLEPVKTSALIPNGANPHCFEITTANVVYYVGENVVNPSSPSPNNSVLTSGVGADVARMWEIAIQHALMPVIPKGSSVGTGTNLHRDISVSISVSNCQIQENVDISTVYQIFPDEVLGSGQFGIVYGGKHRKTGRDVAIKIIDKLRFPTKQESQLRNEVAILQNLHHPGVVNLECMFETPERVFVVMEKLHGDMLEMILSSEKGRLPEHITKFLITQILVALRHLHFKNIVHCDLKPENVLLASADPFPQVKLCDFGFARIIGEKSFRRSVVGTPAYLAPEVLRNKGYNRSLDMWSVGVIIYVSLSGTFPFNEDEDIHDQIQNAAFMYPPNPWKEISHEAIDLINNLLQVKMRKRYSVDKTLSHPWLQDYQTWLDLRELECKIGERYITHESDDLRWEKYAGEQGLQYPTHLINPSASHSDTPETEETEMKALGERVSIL
The note with it: at 0.1 µM.

Test [19] deals with T3, Serine/threonine-protein kinase D1 (Homo sapiens). The conditions noted are these: at 1 µM.
Test [20] concerns the target T4, Serine/threonine-protein kinase D2 (Homo sapiens) (UniProt Q9BZL6).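 Also: reported percent inhibition values are means, part of the GSK PKIS kinase panel screen.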
T4 sequence (whole entry): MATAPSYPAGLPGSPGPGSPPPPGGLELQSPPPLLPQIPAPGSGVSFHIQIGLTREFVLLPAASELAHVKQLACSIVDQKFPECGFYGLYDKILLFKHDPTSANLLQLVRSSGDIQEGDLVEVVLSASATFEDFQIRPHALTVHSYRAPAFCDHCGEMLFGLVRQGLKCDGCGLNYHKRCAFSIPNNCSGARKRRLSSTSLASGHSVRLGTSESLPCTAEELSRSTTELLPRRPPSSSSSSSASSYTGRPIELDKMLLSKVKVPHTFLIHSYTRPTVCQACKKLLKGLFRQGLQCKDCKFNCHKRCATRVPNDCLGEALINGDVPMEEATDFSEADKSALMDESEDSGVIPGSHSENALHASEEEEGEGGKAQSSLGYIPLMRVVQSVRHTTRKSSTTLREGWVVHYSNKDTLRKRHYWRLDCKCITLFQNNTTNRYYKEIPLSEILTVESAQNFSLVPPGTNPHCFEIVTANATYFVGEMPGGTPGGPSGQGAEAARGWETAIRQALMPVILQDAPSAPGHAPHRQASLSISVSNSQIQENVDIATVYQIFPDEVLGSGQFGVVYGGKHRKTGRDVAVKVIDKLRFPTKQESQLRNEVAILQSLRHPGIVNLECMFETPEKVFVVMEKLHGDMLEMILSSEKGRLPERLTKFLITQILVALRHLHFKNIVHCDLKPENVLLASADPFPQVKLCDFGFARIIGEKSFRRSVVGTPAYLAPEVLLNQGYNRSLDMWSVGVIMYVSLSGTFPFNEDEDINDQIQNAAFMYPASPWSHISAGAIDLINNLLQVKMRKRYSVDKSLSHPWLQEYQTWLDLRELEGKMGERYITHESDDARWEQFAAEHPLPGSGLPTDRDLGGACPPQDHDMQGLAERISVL
The note with it: at 0.1 µM.

Protein kinase C beta type (Homo sapiens), sequence (P05771 2-671 limits assumed): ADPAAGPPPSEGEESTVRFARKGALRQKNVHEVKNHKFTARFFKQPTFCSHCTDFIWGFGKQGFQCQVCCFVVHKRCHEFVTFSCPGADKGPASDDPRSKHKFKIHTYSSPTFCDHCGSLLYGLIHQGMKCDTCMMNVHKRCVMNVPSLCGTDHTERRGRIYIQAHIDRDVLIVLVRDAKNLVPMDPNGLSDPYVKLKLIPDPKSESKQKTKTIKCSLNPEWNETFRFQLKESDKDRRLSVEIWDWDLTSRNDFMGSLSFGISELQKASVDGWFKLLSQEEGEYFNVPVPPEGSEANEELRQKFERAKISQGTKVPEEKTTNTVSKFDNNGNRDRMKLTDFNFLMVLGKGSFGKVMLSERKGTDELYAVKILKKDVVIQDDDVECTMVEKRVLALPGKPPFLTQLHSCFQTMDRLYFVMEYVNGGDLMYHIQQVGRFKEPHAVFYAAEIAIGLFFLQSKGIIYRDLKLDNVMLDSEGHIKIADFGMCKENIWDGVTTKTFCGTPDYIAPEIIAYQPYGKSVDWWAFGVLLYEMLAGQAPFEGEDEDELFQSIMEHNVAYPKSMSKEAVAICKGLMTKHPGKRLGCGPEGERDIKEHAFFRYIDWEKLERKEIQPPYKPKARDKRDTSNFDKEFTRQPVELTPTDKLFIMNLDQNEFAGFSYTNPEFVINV
Protein kinase C eta type (Homo sapiens), sequence (P24723 whole entry): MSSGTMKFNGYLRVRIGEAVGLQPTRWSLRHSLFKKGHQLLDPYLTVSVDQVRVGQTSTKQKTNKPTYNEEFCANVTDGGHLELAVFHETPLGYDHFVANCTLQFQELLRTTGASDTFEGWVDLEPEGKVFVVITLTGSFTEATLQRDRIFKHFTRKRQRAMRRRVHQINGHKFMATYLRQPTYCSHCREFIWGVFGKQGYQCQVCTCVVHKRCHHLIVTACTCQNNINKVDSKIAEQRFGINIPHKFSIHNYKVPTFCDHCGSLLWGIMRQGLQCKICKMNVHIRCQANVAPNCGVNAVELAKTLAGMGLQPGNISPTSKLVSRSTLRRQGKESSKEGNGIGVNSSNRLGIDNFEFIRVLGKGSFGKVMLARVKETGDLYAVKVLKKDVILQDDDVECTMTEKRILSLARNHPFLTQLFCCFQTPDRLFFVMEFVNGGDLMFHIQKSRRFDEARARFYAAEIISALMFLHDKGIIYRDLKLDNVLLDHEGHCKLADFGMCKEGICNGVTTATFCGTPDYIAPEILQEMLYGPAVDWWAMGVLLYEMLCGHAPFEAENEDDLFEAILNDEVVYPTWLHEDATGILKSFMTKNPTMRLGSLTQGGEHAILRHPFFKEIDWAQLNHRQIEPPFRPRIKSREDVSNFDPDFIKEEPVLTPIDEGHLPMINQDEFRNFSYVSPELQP
Protein kinase C theta type (Homo sapiens), sequence (Q04759 whole entry, looked up): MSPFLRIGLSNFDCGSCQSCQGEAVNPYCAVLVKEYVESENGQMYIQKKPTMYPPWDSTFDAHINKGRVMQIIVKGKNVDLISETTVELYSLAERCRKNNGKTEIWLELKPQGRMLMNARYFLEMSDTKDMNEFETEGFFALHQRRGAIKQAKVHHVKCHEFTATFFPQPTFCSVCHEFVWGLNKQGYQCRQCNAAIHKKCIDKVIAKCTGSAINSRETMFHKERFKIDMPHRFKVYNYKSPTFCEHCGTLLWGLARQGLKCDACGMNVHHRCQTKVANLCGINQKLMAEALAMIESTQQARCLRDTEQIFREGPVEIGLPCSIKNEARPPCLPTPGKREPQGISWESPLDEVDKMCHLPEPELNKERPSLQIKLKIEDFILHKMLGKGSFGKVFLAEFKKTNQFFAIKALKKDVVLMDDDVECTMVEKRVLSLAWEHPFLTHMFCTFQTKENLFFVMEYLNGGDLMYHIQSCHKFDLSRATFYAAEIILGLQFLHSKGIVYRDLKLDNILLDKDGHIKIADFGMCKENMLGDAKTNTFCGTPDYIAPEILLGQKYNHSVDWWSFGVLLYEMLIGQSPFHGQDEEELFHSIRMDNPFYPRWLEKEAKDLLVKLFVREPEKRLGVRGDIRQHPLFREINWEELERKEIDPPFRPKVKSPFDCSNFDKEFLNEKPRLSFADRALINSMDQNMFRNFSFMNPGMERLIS

`CNC(=O)c1cncc(/C=C/c2ccccc2C)c1`: the inhibition in [1] is 2.42%; in test [2], 4.12%; in test [3], 3.53%; in test [4], 0.63%; in test [5] it was 1.68%; in test [6], 1.31%. Further, the inhibition in [7] was 5.47%; in test [8] it was 4.83%; in test [9] it was 5.78%; in test [10] it was -2.58%; in [11], 4.82%; in [12] it was 0.25%. For the same compound, the inhibition in test [13] came out at 1.08%; in test [14], 2.42%; in test [15] it was 5.04%; in test [16] it was 0.51%; in test [17], 3.14%; in [18], 3.24%. Also, the inhibition came out at 5.01% in [19] and 3.71% in test [20].

Turning to `O=C(O[C@H]1CN[C@H](C#Cc2cc3ncnc(Nc4ccc5c(cnn5Cc5ccccc5)c4)c3s2)C1)N1CCOCC1`, the inhibition in test [1] is -1.36%; in [2] it was 0.31%; in [3], 1.15%; in test [4], 0.54%; in [5] it was -0.04%; in [6], -0.18%. For the same compound, the inhibition is -6.28% in test [7]; -1.67% in test [8]; -2.51% in test [9]; 1.56% in test [10]; 1.11% in [11]; -1.84% in test [12]. In addition, the inhibition in test [13] was -0.97%; in [14], -0.32%; in [15] it was -1.1%; in test [16], -0.16%; in test [17] it was -0.06%; in [18] it was 2.57%. Moreover, the inhibition in test [19] turned out to be 1.38%; in [20], 1.01%.

Regarding `Fc1ccc(Nc2nccc(-c3c(-c4ccc(C(F)(F)F)cc4)nn4ncccc34)n2)cc1F`, the inhibition in test [1] was 3.96%; in test [2], 1.44%; in test [3], 1.2%; in test [4], 1.5%; in test [5], 2.09%; in test [6], -0.08%. The inhibition in test [7] was -1.29%; in test [8], 0.94%; in test [9], 1.72%; in test [10] it was 1.67%; in [11], 4.39%; in test [12], 0.34%. The inhibition in test [13] came out at 3.68%; in test [14] it was 1.71%; in test [15], 0.47%; in test [16], 0.7%; in test [17], 0.3%; in test [18], 3.32%. In addition, the inhibition in test [19] was found to be 5.39%; in [20], 3.45%.

For the compound `CS(=O)(=O)CCNCc1ccoc1-c1ccc2ncnc(Nc3ccc(OCc4ccccc4)cc3)c2c1`, the inhibition in test [1] is 1.23%; in [2], 1.55%; in [3], 1.02%; in test [4], -0.16%; in test [5] it was 0.23%; in test [6], -0.13%. Moreover, the inhibition in [7] is -4.5%; in [8], 1.81%; in test [9] it was -0.91%; in test [10], 0.57%; in test [11] it was 0.87%; in test [12], 0.27%. Besides, the inhibition is -1.03% in test [13]; -0.2% in [14]; 0.08% in test [15]; -0.23% in test [16]; 0.72% in [17]; 1.6% in [18]. For the same compound, the inhibition came out at 2.33% in test [19] and 1.46% in test [20].

On to `c1ccc(-c2n[nH]cc2-c2ccnc(-c3ccc(OCCn4ccnc4)cc3)c2)nc1`, for which the inhibition in test [1] came to 0.22%; in test [2], 0.39%; in test [3], 4.32%; in test [4], 0.35%; in test [5], 0.47%; in test [6], 0.31%. In addition, the inhibition was 0.68% in test [7]; -2.29% in test [8]; -0.53% in [9]; 0.17% in test [10]; 2.35% in test [11]; 0.38% in [12]. For the same compound, the inhibition in test [13] is -0.37%; in test [14] it was 0.23%; in test [15], 0.98%; in test [16], 0.85%; in test [17], -0.29%; in test [18] it was 9.5%. For the same compound, the figures for the inhibition in [19] and in [20] were 56.5% and 14.6%, respectively.

As to `O=C(O[C@H]1CN[C@H](C#Cc2cc3ncnc(Nc4ccc5c(ccn5Cc5cc(F)ccc5F)c4)c3s2)C1)N1CCOCC1`, the inhibition in test [1] turned out to be 2.16%; in test [2], 1.86%; in test [3], 1.48%; in test [4], 0.78%; in [5], 2.63%; in test [6] it was 1.59%. The inhibition was 1.27% in test [7]; 5.63% in test [8]; 3.54% in [9]; 1.38% in test [10]; 3.05% in test [11]; 2.82% in test [12]. In addition, the inhibition in test [13] came out at 3.06%; in [14], 1.84%; in test [15], 0.91%; in test [16] it was 1.75%; in test [17], 0.99%; in test [18], 3.66%. Further, the inhibition in test [19] was 6.58%; in test [20] it was 4.5%.

On to `COc1cccc(-n2ncc3c(N/N=C/c4ccc(C(=O)NCCN(C)C)cc4)ncnc32)c1`, for which the inhibition in test [1] is 2.52%; in test [2] it was 2.29%; in test [3], 11.4%; in test [4], 1.03%; in [5] it was 9.37%; in test [6], 1.2%. The inhibition amounted to 6.99% in test [7]; 2.52% in test [8]; 0.62% in test [9]; 26.3% in [10]; 4.05% in test [11]; 2.38% in test [12]. Besides, the inhibition in [13] is 10.3%; in test [14], 1.61%; in [15], 1.46%; in test [16], 1.88%; in [17] it was 17.7%; in test [18], 2.09%. For the same compound, the inhibition in test [19] is 7.26%; in test [20], 2.5%.

By inhibition is commonly meant the change of the read-out against control, counted positive when it falls.
